Among the test systems are DU-145 prostate; K-562 leukemia; MALME-3M melanoma; MDA-MB-231 breast; RXF 393 renal; SF-268 CNS; SF-295 CNS; SF-539 CNS; M14 melanoma; UACC-257 melanoma.
Holding throughout (assay): NCI-60 one-dose screen, 48 h (100 = growth as untreated, 0 = no growth, -100 = all killed)
What all share (conditions): 10 µM unless noted

This is part of a sample that, as a whole, favours compounds with a hit. Of some 83,000 tested, about 20% had one in any assay.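 Percent growth is the endpoint: 0 to 100 indicates growth inhibition (40 means 60% inhibition), 0 means no net growth, and negative values indicate cell death.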 Unmarked numbers belong to inactive results. Active and inactive are the calls of the source. The calls were made as follows: active = growth percent below 10; inactive = the rest.

In the case of `COC(=S)SCN(CSC(=S)OC)c1ccc(Cl)cc1`, the growth in the test with DU-145 prostate was 110%; in the test on K-562 leukemia, 90.1%; in the test on MALME-3M melanoma, 75.1%; in the test with MDA-MB-231 breast, 66.1%; with RXF 393 renal, 95.3%; in the test with SF-268 CNS, 94.2%. Besides, the growth with SF-295 CNS was 84.8%; with SF-539 CNS, 84.8%; in the test with M14 melanoma it was 77%.

As to `O=[N+]([O-])c1cccc(-c2nc3sccn3c2-c2ccnc(NCCCNS(=O)(=O)c3ccc(Br)cc3)n2)c1`, the growth with DU-145 prostate is 58.9%; in the test on K-562 leukemia, 31.7%; in the test on MALME-3M melanoma, 59.9%; in the test on MDA-MB-231 breast it was 67.3%; in the test on RXF 393 renal it was 81.3%; in the test on SF-268 CNS, 56.6%. The growth with SF-295 CNS is 48.2%; in the test with SF-539 CNS, 90.3%; in the test with UACC-257 melanoma, 61.1%; in the test with M14 melanoma, 45.8%.

`O=C(/C=C\c1cccc([N+](=O)[O-])c1)c1ccccc1`: the growth was 59% in the test with DU-145 prostate; 180% in the test with K-562 leukemia; 36.6% with MALME-3M melanoma; 104% in the test with MDA-MB-231 breast; 14.9% with RXF 393 renal; 25.8% with SF-268 CNS. Also, the growth in the test on SF-295 CNS was 89.9%; in the test with SF-539 CNS, 85.4%; in the test on M14 melanoma it was 26.8%.

As for `CCCCCn1cnc2c(=S)nc[nH]c21`, the growth is 124% with DU-145 prostate; 97.9% in the test on K-562 leukemia; 111% in the test on MALME-3M melanoma; 131% in the test with MDA-MB-231 breast; 160% in the test with RXF 393 renal; 124% with SF-268 CNS. For the same compound, the growth in the test with SF-295 CNS is 119%; with SF-539 CNS, 91%; in the test on UACC-257 melanoma it was 131%; in the test with M14 melanoma, 120%.

In the case of `COc1ccccc1N1CCN(CCn2c(=O)c3c(c4ccccc4n3C)n(C)c2=O)CC1`, the growth is 107% in the test on DU-145 prostate; 100% with K-562 leukemia; 110% in the test on MALME-3M melanoma; 90.4% with MDA-MB-231 breast; 101% in the test on RXF 393 renal; 96.2% in the test on SF-268 CNS. Also, the growth in the test on SF-295 CNS was 97.8%; in the test with UACC-257 melanoma, 90.6%; in the test with M14 melanoma, 98.8%.

As for `O=C(CO[N+](=O)[O-])Nc1ccc(C(=O)/C=C/c2ccc3c(c2)OCO3)cc1`, the growth is 96.7% in the test on DU-145 prostate; 59.1% with K-562 leukemia; 116% in the test with MALME-3M melanoma; 87.4% with MDA-MB-231 breast; 107% in the test on RXF 393 renal; 82.4% in the test with SF-268 CNS. Moreover, the values for the growth in the test on SF-295 CNS, in the test on UACC-257 melanoma and with M14 melanoma were 74.6%, 92.9% and 81.8%, respectively.

Regarding `COc1ccc(-c2cc(-c3ccc(N(C)C)cc3)nc(NC(=O)c3ccncc3)n2)cc1`, the growth in the test with DU-145 prostate was 102%; in the test on K-562 leukemia, 95%; with MALME-3M melanoma, 119%; with MDA-MB-231 breast, 111%; in the test with RXF 393 renal, 87.3%; in the test with SF-268 CNS it was 98.1%. The growth in the test with SF-295 CNS was 105%; in the test on SF-539 CNS it was 96.8%; with UACC-257 melanoma, 108%; in the test on M14 melanoma, 104%.

As for `CCN(CC)c1ccc(/C=C/C2=[N+](C)c3ccccc3C2(C)C)cc1`, the growth with DU-145 prostate was 14.3%; in the test with K-562 leukemia, 28.3%; in the test with MALME-3M melanoma it was 19%; in the test with MDA-MB-231 breast it was 7.79% (active); in the test with RXF 393 renal, 33.7%; with SF-268 CNS it was 17%. The growth in the test with SF-295 CNS is -19% (active); in the test on SF-539 CNS it was 14.7%; in the test on M14 melanoma it was 22.4%.

Consider `O=C1C=CC(=O)N1c1ccc(Cc2ccc(N3C(=O)C=CC3=O)cc2)cc1`, for which the growth with DU-145 prostate is 111%; with K-562 leukemia it was 66.4%; in the test with MALME-3M melanoma, 88.2%; in the test on MDA-MB-231 breast, 90.3%; in the test with RXF 393 renal, 106%; in the test on SF-268 CNS, 118%. The growth with SF-295 CNS was 121%; in the test on SF-539 CNS it was 93.4%; with M14 melanoma, 96.8%.

For `Cc1cc2cc3cc(C)c(N(C)C)cc3[n+](C)c2cc1N(C)C`, the growth is 24.2% with DU-145 prostate; 44.7% with K-562 leukemia; 19.9% in the test on MALME-3M melanoma; 57.1% with MDA-MB-231 breast; 25% in the test on RXF 393 renal; 11.7% with SF-268 CNS. For the same compound, the growth in the test on SF-295 CNS is 16.6%; in the test with SF-539 CNS, 9.99% (active); in the test on M14 melanoma it was 41.2%.

With `Cc1nc2sc(C(=O)Nc3cccc4c3OCCO4)c(N)c2cc1C(C)O` (centres undefined), the growth is 47.7% in the test on DU-145 prostate; 13.3% in the test with K-562 leukemia; 47.1% in the test on MALME-3M melanoma; 39.9% in the test with MDA-MB-231 breast; -5.15% (active) in the test with RXF 393 renal; 49.9% with SF-268 CNS. Also, the growth is 10.9% with SF-295 CNS, 4.07% (active) with SF-539 CNS, 55.7% in the test on UACC-257 melanoma and 37.5% in the test with M14 melanoma.

With `C/C(Cc1ccc(Cl)cc1)=C(\c1ccc(OCCN2CCCCCC2)cc1)c1ccc(OC(=O)C2CCCCC2)cc1`, the growth in the test on DU-145 prostate was 70.4%; in the test with K-562 leukemia, 11.4%; in the test on MALME-3M melanoma, 85.7%; in the test on MDA-MB-231 breast, 85.4%; in the test with RXF 393 renal, 56.2%; in the test on SF-268 CNS, 57%. For the same compound, the growth is 89.8% in the test with SF-295 CNS, 74.2% in the test with SF-539 CNS, 91% in the test with UACC-257 melanoma and 12.7% in the test on M14 melanoma.

With `NC(=S)N/N=C/c1cc(-c2cccc(N)c2)ccn1`, the growth in the test on DU-145 prostate is 28.1%; with K-562 leukemia it was 14.9%; with MALME-3M melanoma it was 15.6%; with MDA-MB-231 breast it was 57.6%; with RXF 393 renal it was 34.5%; in the test with SF-268 CNS, 21.2%. Besides, the growth with SF-295 CNS was 9.47% (active); in the test with UACC-257 melanoma, 29.3%; in the test on M14 melanoma, 1.75% (active).

As for `O=C1c2ccccc2-c2nccc3cc(Cl)nc1c23`, the growth was 37.3% in the test on DU-145 prostate; -6.02% (active) with K-562 leukemia; -65.6% (active) in the test on MALME-3M melanoma; 78.7% in the test with MDA-MB-231 breast; -43.1% (active) in the test with RXF 393 renal; 24.6% in the test with SF-268 CNS. The growth was 53.2% in the test with SF-295 CNS, 58.6% in the test with UACC-257 melanoma and -63.4% (active) in the test with M14 melanoma.

Take `CS(=O)(=O)c1c(Nc2ccccc2)n[nH]c1N`: the growth was 115% in the test on DU-145 prostate; 93.2% in the test with K-562 leukemia; 124% with MALME-3M melanoma; 103% in the test with MDA-MB-231 breast; 114% in the test on RXF 393 renal; 111% in the test on SF-268 CNS. For the same compound, the growth is 126% in the test with SF-295 CNS, 105% in the test on UACC-257 melanoma and 113% with M14 melanoma.

As to `O=C1c2cccnc2C(=O)c2c1c(C(=O)OCCN1CCCCC1)c1ccccn21`, the growth in the test on DU-145 prostate was -89.7% (active); with K-562 leukemia, -40.9% (active); with MALME-3M melanoma, -74.3% (active); with MDA-MB-231 breast it was -27.9% (active); in the test on RXF 393 renal, -44.5% (active); with SF-268 CNS, -19.8% (active). Also, the growth is -37% (active) in the test with SF-295 CNS, -75% (active) in the test with UACC-257 melanoma and -20.8% (active) in the test with M14 melanoma.

Turning to `Oc1c(Cl)cc(Cl)cc1CNc1nccnn1`, the growth is 101% in the test with DU-145 prostate; 125% in the test on K-562 leukemia; 93.9% in the test with MALME-3M melanoma; 104% in the test on MDA-MB-231 breast; 108% in the test on RXF 393 renal; 96.6% in the test with SF-268 CNS. Besides, the growth in the test on SF-295 CNS was 101%; in the test on UACC-257 melanoma it was 105%; in the test on M14 melanoma it was 91.9%.

In the case of `CS(CCCCN=C=S)=NC(=O)c1c(F)c(F)c(F)c(F)c1F` (centres undefined), the growth was 41.4% with DU-145 prostate; 22.5% in the test on K-562 leukemia; 44.8% in the test with MALME-3M melanoma; 67.9% in the test with MDA-MB-231 breast; 41.9% in the test on RXF 393 renal; 86.8% in the test with SF-268 CNS. Moreover, the growth in the test on SF-295 CNS was 102%; with UACC-257 melanoma, 61.5%; with M14 melanoma, 62.8%.

For `COc1cc2c(cc1O)CCc1cc(O)cc(OC)c1-2`, the growth in the test with DU-145 prostate was 109%; with K-562 leukemia it was 99.2%; with MALME-3M melanoma, 96.5%; with MDA-MB-231 breast, 83.1%; in the test on RXF 393 renal it was 103%; in the test with SF-268 CNS, 93.8%. For the same compound, the figures for the growth in the test with SF-295 CNS, in the test on UACC-257 melanoma and in the test on M14 melanoma were 103%, 95.3% and 94.6%, respectively.

Regarding `C[C@@]1(N2C(=O)OC[C@@H]2c2ccccc2)C(=O)N([C@H](CC(=O)N2CCC(N3CCCCC3)CC2)C(=O)NCc2cccc(C(F)(F)F)c2)[C@@H]1/C=C/c1ccccc1`, the growth in the test with DU-145 prostate was 63.5%; with K-562 leukemia it was -40.6% (active); in the test with MALME-3M melanoma, -69.5% (active); in the test with MDA-MB-231 breast it was 31%; in the test on RXF 393 renal it was 61%; in the test with SF-268 CNS, 63.2%. Also, the growth is 100% with SF-295 CNS, -72.1% (active) in the test with UACC-257 melanoma and -54.3% (active) in the test with M14 melanoma.

Turning to `N=c1c2ccccc2nc2n1CCCCC2`, the growth in the test with DU-145 prostate was 118%; with K-562 leukemia it was 121%; in the test on MALME-3M melanoma, 107%; with MDA-MB-231 breast it was 110%; with RXF 393 renal it was 110%; in the test on SF-268 CNS, 106%. For the same compound, the growth in the test on SF-295 CNS is 109%; with UACC-257 melanoma, 110%; in the test on M14 melanoma, 108%.

The values are drawn from PubChem BioAssay (NCI).
